Laboratory results reported in PubChem BioAssay (EPA / NIEHS).
Results filed as inconclusive are left out. Calls of active or inactive are those of the source. Rule for the calls: active = hit-call score of the fitted dose curve at least 0.9, where 1 is the maximum; inconclusive = response in the unintended direction; inactive = score below 0.9.

Experiments:
[1] = TOX21_p53_BLA_p2_viability: Viability Assessment in the Tox21 HCT-116 p53 Agonism Beta-lactamase Assay, Phase 2 (AID 2283591);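 note: compound exposure lasted 16 h at 37 °C; actives lower the ATP signal meaning cytotoxicity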
Procedure, shortened: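 HCT-116 p53-bla cells (4000/well) rested 5 h at 37C, then received compounds in DMSO (217-fold dilution) for 16 h at 37C, 5% CO2. After the CCF4 read, CellTiter-Glo was added; ATP luminescence was read after 30 min at room temperature.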

[2] = target: Cellular tumor antigen p53 (Homo sapiens) (UniProt P04637); assay: TOX21_p53_BLA_p2_ratio: Tox21 HCT-116 p53 Agonism Beta-lactamase Assay, Ratio, Phase 2 (AID 2283592)
Chain of Cellular tumor antigen p53 (Homo sapiens) (P04637 whole entry, looked up): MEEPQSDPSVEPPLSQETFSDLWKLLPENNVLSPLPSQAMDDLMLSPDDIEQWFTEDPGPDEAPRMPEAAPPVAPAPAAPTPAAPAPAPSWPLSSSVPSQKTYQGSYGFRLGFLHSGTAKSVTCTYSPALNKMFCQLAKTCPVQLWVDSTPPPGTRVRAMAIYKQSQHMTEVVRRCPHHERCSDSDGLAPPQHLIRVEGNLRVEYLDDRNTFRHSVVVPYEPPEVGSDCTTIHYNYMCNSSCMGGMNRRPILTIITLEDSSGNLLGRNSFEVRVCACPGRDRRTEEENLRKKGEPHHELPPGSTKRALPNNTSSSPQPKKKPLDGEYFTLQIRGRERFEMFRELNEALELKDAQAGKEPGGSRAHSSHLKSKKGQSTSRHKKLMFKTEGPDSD
Procedure, shortened: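 First, HCT116 reporter cells settle for 5 h at 37C. Next, DMSO compound solutions are pinned in (217-fold dilution) and left 16 h. Finally, CCF4-AM substrate is loaded 2 h at room temperature and the 460/530 nm ratio read.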

[3] = TOX21_p53_BLA_p3_viability: Viability Assessment in the Tox21 HCT-116 p53 Agonism Beta-lactamase Assay, Phase 3 (AID 2283593);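 note: cells exposed to compound for 16 h before reading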
Procedure, shortened: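 HCT-116 cells (4000/well) rested 5 h at 37C, then got DMSO compounds by pin tool (217-fold dilution) for 16 h at 37C, 5% CO2. After the bla read, CellTiter-Glo was added and luminescence read at 30 min, room temperature.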

[4] = target: Cellular tumor antigen p53 (Homo sapiens) (UniProt P04637); assay: TOX21_p53_BLA_p3_ratio: Tox21 HCT-116 p53 Agonism Beta-lactamase Assay, Ratio, Phase 3 (AID 2283596)
Procedure, shortened: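 Cells were seeded at 4000/well, rested 5 h at 37C, then dosed with DMSO compound solutions (217-fold dilution) for 16 h. CCF4-AM substrate was loaded for 2 h at room temperature, and the 460/530 nm emission ratio was fitted for gain of signal versus DMSO.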

[5] = TOX21_p53_BLA_p4_viability: Viability Assessment in the Tox21 HCT-116 p53 Agonism Beta-lactamase Assay, Phase 4 (AID 2283597);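 note: hits lower the luminescence signal meaning cytotoxicity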
Procedure, shortened: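 4000 HCT116 cells per well; 5 h attachment; compounds from DMSO, 217-fold dilution; 16 h at 37C. Then CCF4-AM, 2 h RT, followed by CellTiter-Glo, 30 min RT, luminescence. Decrease = cytotoxicity.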

[6] = target: Cellular tumor antigen p53 (Homo sapiens) (UniProt P04637); assay: TOX21_p53_BLA_p5_ratio: Tox21 HCT-116 p53 Agonism Beta-lactamase Assay, Ratio, Phase 5 (AID 2283599)
Procedure, shortened: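 HCT-116 cells carrying a p53-inducible beta-lactamase reporter were seeded at 4000 cells/well and dosed after 5 h with compound in DMSO (217-fold dilution). After 16 h at 37C, CCF4-AM substrate was added for 2 h, and the 460/530 nm emission ratio was scored as gain-of-signal versus DMSO.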

For `CN(C)CCCNCCCN(C)C`, the outcome [1] was “inactive”, the outcome [2] was “inactive” and the outcome [3] was “inactive”. The outcome [4] was “inactive”, the outcome [5] was “inactive” and the outcome [6] was “inactive”.
In the case of `CCCCOC(=O)C(C)OC(=O)CCC` (stereo not given), the outcome [1] is reported as “inactive”, the outcome [2] is reported as “inactive” and the outcome [4] is reported as “inactive”.
In the case of `CC1=CCC(C(C)(C)O)CC1` (stereo not given), the outcome [1] is reported as “inactive”, the outcome [2] is reported as “inactive” and the outcome [3] is reported as “inactive”. For the same compound, the outcome [4] was “inactive”, the outcome [5] was “inactive” and the outcome [6] was “inactive”.
For `C=C(C)C(=O)OCCC[Si](OC)(OC)OC`, the outcome [1] was “inactive”, the outcome [2] was “inactive” and the outcome [3] was “inactive”. For the same compound, the outcome [4] was “inactive”, the outcome [5] was “inactive” and the outcome [6] was “inactive”.
In the case of `CC(C)OB(OC(C)C)OC(C)C`, the outcome [1] is reported as “inactive”, the outcome [2] is reported as “inactive” and the outcome [4] is reported as “inactive”. For the same compound, the outcome [5] was “inactive”.
In the case of `CCC(C)(C)c1cc(O)c(C(C)(C)CC)cc1O`, the outcome [1] is reported as “inactive”, the outcome [2] is reported as “inactive” and the outcome [3] is reported as “inactive”. The outcome [6] was “inactive”.
With `O=C(Nc1cccc(Cl)c1)OCC#CCCl` the AC50 [1] was 67.5 µM (active), the AC50 [2] was 19.9 µM (active) and the AC50 [3] was 69.2 µM (active). For the same compound, the AC50 [4] was 13.4 µM (active), the AC50 [5] was 56.1 µM (active) and the AC50 [6] was 14.1 µM (active).
For `CCC(=O)OC(C)(C)C1CC=C(C)CC1` (stereo not given), the outcome [1] was “inactive”, the outcome [2] was “inactive” and the outcome [3] was “inactive”. The outcome [4] was “inactive”, the outcome [5] was “inactive” and the outcome [6] was “inactive”.
With `CNC(=C[N+](=O)[O-])NCCSCc1ccc(CN(C)C)o1` the outcome [1] was “inactive”, the outcome [2] was “inactive” and the outcome [3] was “inactive”. For the same compound, the outcome [5] was “inactive”.
For `NCCCOCCOCCOCCCN`, the outcome [1] was “inactive”, the outcome [2] was “inactive” and the outcome [3] was “inactive”. The outcome [4] was “inactive”, the outcome [5] was “inactive” and the outcome [6] was “inactive”.
For `COC(=O)c1cccc(C(=O)OC)c1`, the outcome [1] was “inactive”, the outcome [2] was “inactive” and the outcome [3] was “inactive”. The outcome [4] was “inactive”, the outcome [5] was “inactive” and the outcome [6] was “inactive”.
With `O=C(O)c1ccco1` the outcome [1] was “inactive”, the outcome [2] was “inactive” and the outcome [3] was “inactive”. For the same compound, the outcome [4] was “inactive” and the outcome [6] was “inactive”.
With `CC1=CC(C)C(C=O)C(C)C1` (stereo not given) (tested in a mixture with another compound) the outcome [1] was “inactive”, the outcome [2] was “inactive” and the outcome [4] was “inactive”.
With `c1ccc2scnc2c1` the outcome [1] was “inactive”, the outcome [2] was “inactive” and the outcome [3] was “inactive”. For the same compound, the outcome [4] was “inactive” and the outcome [6] was “inactive”.
In the case of `CCCCCCCC(=O)N(C)C`, the outcome [1] is reported as “inactive”, the outcome [2] is reported as “inactive” and the outcome [3] is reported as “inactive”. For the same compound, the outcome [5] was “inactive” and the outcome [6] was “inactive”.
In the case of `CC(C)(C)c1cccc(O)c1`, the outcome [1] is reported as “inactive”, the outcome [2] is reported as “inactive” and the outcome [4] is reported as “inactive”. The outcome [6] was “inactive”.
In the case of `CCCCC(CC)COC(=O)COc1ccc(Cl)cc1C` (stereo not given), the outcome [2] is reported as “inactive”, the outcome [3] is reported as “inactive” and the outcome [5] is reported as “inactive”.
In the case of `CCC(C)C1CCCCC1=O` (stereo not given), the outcome [2] is reported as “inactive”.
With `CC1=CC(=O)[C@H]2C[C@@H]1C2(C)C` the outcome [2] was “inactive”, the outcome [3] was “inactive” and the outcome [5] was “inactive”. For the same compound, the outcome [6] was “inactive”.
In the case of `O=C(O)c1cc(C(=O)O)c(C(=O)O)cc1C(=O)O`, the outcome [2] is reported as “inactive”.
With `C[Si]1(C)N[Si](C)(C)N[Si](C)(C)N1` the outcome [1] was “inactive”, the outcome [2] was “inactive” and the outcome [4] was “inactive”. The outcome [5] was “inactive” and the outcome [6] was “inactive”.
For `CCCCCC1CCC(=O)O1` (stereo not given), the outcome [1] was “inactive”, the outcome [2] was “inactive” and the outcome [4] was “inactive”. For the same compound, the outcome [6] was “inactive”.
In the case of `C=CC(C)CCCC(C)(C)O` (stereo not given), the outcome [3] is reported as “inactive”, the outcome [4] is reported as “inactive” and the outcome [5] is reported as “inactive”. For the same compound, the outcome [6] was “inactive”.
With `c1coc(CNc2ncnc3nc[nH]c23)c1` the outcome [1] was “inactive”, the outcome [3] was “inactive” and the outcome [5] was “inactive”. For the same compound, the outcome [6] was “inactive”.
For `Nc1cc([N+](=O)[O-])ccc1C(=O)O`, the outcome [1] was “inactive”, the outcome [2] was “inactive” and the outcome [4] was “inactive”. For the same compound, the outcome [5] was “inactive” and the outcome [6] was “inactive”.
With `CC(=O)OC(C)(C)C1CC=C(C)CC1` (stereo not given) the outcome [1] was “inactive”, the outcome [4] was “inactive” and the outcome [6] was “inactive”.
With `C=COCC1CCC(COC=C)CC1` (stereo not given) the outcome [4] was “inactive” and the outcome [6] was “inactive”.
In the case of `C/C=C(\C)C(=O)OC/C=C(\C)CCC=C(C)C`, the outcome [2] is reported as “inactive” and the outcome [6] is reported as “inactive”.
With `O=C(C=Cc1ccccc1)OCCCc1ccccc1` the outcome [1] was “inactive”, the outcome [3] was “inactive” and the outcome [4] was “inactive”. For the same compound, the outcome [5] was “inactive” and the outcome [6] was “inactive”.
In the case of `C=CC(C)(CCC=C(C)C)OC(=O)CC` (stereo not given), the outcome [2] is reported as “inactive” and the outcome [6] is reported as “inactive”.
For `CC(C)CCCC(C)(C)O`, the outcome [3] was “inactive”, the outcome [4] was “inactive” and the outcome [6] was “inactive”.
With `O=S1(=O)CC=CC1` the outcome [2] was “inactive”, the outcome [3] was “inactive” and the outcome [4] was “inactive”. The outcome [5] was “inactive” and the outcome [6] was “inactive”.
For `CCNC(=S)NCC`, the outcome [1] was “inactive”, the outcome [2] was “inactive” and the outcome [5] was “inactive”. The outcome [6] was “inactive”.
With `c1ccc(-c2nn[nH]n2)cc1` the outcome [2] was “inactive”, the outcome [3] was “inactive” and the outcome [4] was “inactive”. The outcome [6] was “inactive”.
With `Cc1ccc(C(C)(C)O)cc1` the outcome [1] was “inactive”, the outcome [2] was “inactive” and the outcome [6] was “inactive”.
For `CC1=CCC(C(C)C)=CC1`, the outcome [3] was “inactive” and the outcome [4] was “inactive”.
With `CCOC(=O)CCCCCCCCC(=O)OCC` the outcome [2] was “inactive” and the outcome [6] was “inactive”.
For `CC(C)=CC(=O)O`, the outcome [1] was “inactive”, the outcome [3] was “inactive” and the outcome [6] was “inactive”.
In the case of `C=CCS(=O)(=O)O`, the outcome [2] is reported as “inactive”, the outcome [3] is reported as “inactive” and the outcome [6] is reported as “inactive”.
For `CCCO`, the outcome [2] was “inactive”, the outcome [4] was “inactive” and the outcome [5] was “inactive”. The outcome [6] was “inactive”.
For `ClCCOCCOCCCl`, the outcome [2] was “inactive” and the outcome [6] was “inactive”.
For `CCCCCCCCOC(C)=O`, the outcome [2] was “inactive”, the outcome [4] was “inactive” and the outcome [5] was “inactive”.
With `CC(=O)c1cccnc1` the outcome [2] was “inactive”, the outcome [4] was “inactive” and the outcome [5] was “inactive”. For the same compound, the outcome [6] was “inactive”.
For `CCCCCC#CC(=O)OC`, the outcome [4] was “inactive” and the outcome [6] was “inactive”.
In the case of `CC(C)=CCCC(C)=CC(=O)O`, the outcome [1] is reported as “inactive”, the outcome [3] is reported as “inactive” and the outcome [4] is reported as “inactive”. The outcome [5] was “inactive”.
With `N#CCCCC(C#N)CCC#N` (stereo not given) the outcome [2] was “inactive”, the outcome [3] was “inactive” and the outcome [5] was “inactive”. For the same compound, the outcome [6] was “inactive”.
For `CCCO[Si](OCCC)(OCCC)OCCC`, the outcome [3] was “inactive” and the outcome [5] was “inactive”.
For `CCCCC1CCCCC(=O)O1` (stereo not given), the outcome [1] was “inactive”, the outcome [3] was “inactive” and the outcome [4] was “inactive”. For the same compound, the outcome [5] was “inactive” and the outcome [6] was “inactive”.
In the case of `CCOc1ccc(NC(C)=O)cc1`, the outcome [2] is reported as “inactive”, the outcome [3] is reported as “inactive” and the outcome [4] is reported as “inactive”. For the same compound, the outcome [5] was “inactive” and the outcome [6] was “inactive”.
For `CCC(C)(CCCC(C)C)OC(C)=O` (stereo not given), the outcome [2] was “inactive”, the outcome [5] was “inactive” and the outcome [6] was “inactive”.
For `CC(C)COC(=O)c1ccccc1O`, the outcome [2] was “inactive”, the outcome [3] was “inactive” and the outcome [4] was “inactive”. For the same compound, the outcome [5] was “inactive” and the outcome [6] was “inactive”.
With `CCCCCCCCCCOC(=O)c1ccccc1C(=O)OCCCCCCCC` the outcome [5] was “inactive” and the outcome [6] was “inactive”.
For `CC1=CCC(=C(C)C)CC1`, the outcome [1] was “inactive”, the outcome [3] was “inactive” and the outcome [4] was “inactive”. For the same compound, the outcome [6] was “inactive”.
In the case of `CC(C)N1C(=O)c2ccccc2C1=O`, the outcome [1] is reported as “inactive”, the outcome [2] is reported as “inactive” and the outcome [6] is reported as “inactive”.
